Assay results published in PubChem BioAssay (EPA / NIEHS).
Several values for one entry are separate records, joined by “and”; a condition that tells them apart may be missing. Equal entries are not always repeated. The source holds several records for some structures; these can differ, active in one and inactive in another. Activity calls are given as the source filed them. The calls were made as follows: active = hit-call score of the fitted dose curve at least 0.9, where 1 is the maximum; inactive = score below 0.9.

Columns and labels:
[1] = read-out: Transforming growth factor beta 1 (TGFb1), TGFB1 (gene 7040); experiment: BSK_KF3CT_TGFb1: BioMAP Diversity Plus: KF3CT Assay for Transforming growth factor beta 1 (TGFb1) Biomarker Activity (AID 2283072); details: primary human keratinocytes with fibroblasts; actives raise or lower the signal
Summary of the method: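 Signal changes in either direction, relative to DMSO, define activity here. TGF-b1 is read by ELISA from a human keratinocyte-fibroblast co-culture 24 h post-dose.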

[2] = read-out: C-C motif chemokine 2 (Homo sapiens) (UniProt P13500); experiment: BSK_KF3CT_MCP1: BioMAP Diversity Plus: KF3CT Assay for Monocyte Chemoattractant Protein 1 (MCP1/CCL2) Biomarker Activity (AID 2283073); details: primary human keratinocytes with fibroblasts; actives raise or lower the signal
Summary of the method: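 ELISA read-out of MCP-1, 24 h post-dose, in primary human skin keratinocytes co-cultured with fibroblasts. Parallel SRB staining monitors cytotoxicity; changes fitted both directions relative to DMSO.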

[3] = read-out: Matrix Metallopeptidase 9 (MMP9), MMP9 (gene 4318); experiment: BSK_KF3CT_MMP9: BioMAP Diversity Plus: KF3CT Assay for Matrix Metallopeptidase 9 (MMP9) Biomarker Activity (AID 2283074); details: primary human keratinocytes with fibroblasts; actives raise or lower the signal;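 as to AC50: MMP9 protein level quantified by ELISA in the co-culture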
Summary of the method: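 Human keratinocyte and foreskin fibroblast co-culture exposed to chemicals for 24 h; MMP9 biomarker measured by ELISA, bidirectional fitting relative to DMSO; cytotoxicity tracked by SRB total protein staining in parallel cultures.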

[4] = read-out: urokinase plasminogen activator (uPA), PLAU (gene 5328); experiment: BSK_KF3CT_uPA: BioMAP Diversity Plus: KF3CT Assay for urokinase plasminogen activator (uPA) Biomarker Activity (AID 2283075); details: primary human keratinocytes with fibroblasts; actives raise or lower the signal
Summary of the method: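 Primary human keratinocyte/foreskin fibroblast co-culture exposed to chemical; uPA measured by ELISA at 24 h. Bidirectional fit versus DMSO, with parallel SRB total-protein staining for cytotoxicity.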

CD40, CD40 (gene 958) = experiment: BSK_LPS_CD40: BioMAP Diversity Plus: LPS Assay for CD40 Biomarker Activity (AID 2283076); details: primary human HUVEC with PBMC; actives raise or lower the signal
Summary of the method: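 In the LPS system of human endothelial cells with peripheral blood mononuclear cells, CD40 levels were read by ELISA 24 h post-treatment. Signal changes in either direction were fitted against the DMSO baseline, with parallel SRB protein staining.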

[5] = read-out: E-selectin (Homo sapiens) (UniProt P16581); experiment: BSK_LPS_Eselectin: BioMAP Diversity Plus: LPS Assay for Eselectin Biomarker Activity (AID 2283077); details: primary human HUVEC with PBMC; actives raise or lower the signal
Summary of the method: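 E-selectin ELISA on LPS-stimulated endothelial cell/PBMC co-cultures, read 24 h post-treatment; gains and losses fitted against DMSO. Parallel SRB staining (0.1% SRB after 10% TCA fixation, 560 nm) flags overt cytotoxicity.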

[6] = read-out: Interleukin-8 (IL8), CXCL8 (gene 3576); experiment: BSK_LPS_IL8: BioMAP Diversity Plus: LPS Assay for Interleukin-8 (IL8) Biomarker Activity (AID 2283078); details: primary human HUVEC with PBMC; actives raise or lower the signal
Summary of the method: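 ELISA read-out of IL-8 after 24 h chemical treatment of LPS-activated endothelial/PBMC human primary co-cultures. Changes either up or down relative to DMSO; overt cytotoxicity checked by sulforhodamine B staining in parallel wells.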

[7] = BSK_LPS_SRB: Viability Assessment in the BioMAP Diversity Plus: LPS Assay (AID 2283079); details: primary human HUVEC with PBMC;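 also: total protein by sulforhodamine B absorbance as a cytotoxicity measure; measured one day after compound addition; fitted in both directions against DMSO so loss or gain of signal counts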
Summary of the method: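 SRB viability endpoint: cells fixed with 10% TCA, stained with 0.1% SRB, read at 560 nm, 24 h post-dose. HUVEC/PBMC co-culture; signal change in either direction scored relative to DMSO.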

[8] = read-out: Interleukin-1 alpha (IL1a), IL1A (gene 3552); experiment: BSK_LPS_IL1a: BioMAP Diversity Plus: LPS Assay for Interleukin-1 alpha (IL1a) Biomarker Activity (AID 2283080); details: primary human HUVEC with PBMC; actives raise or lower the signal
Summary of the method: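 Readout is IL-1a level by ELISA, 24 h post-dose, fitted as gain or loss relative to DMSO. System: LPS-activated human primary co-culture of vascular endothelium and peripheral blood mononuclear cells, with parallel SRB total-protein cytotoxicity.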

[9] = read-out: Monocyte Chemoattractant Protein-1 (MCP1), CCL2 (gene 6347); experiment: BSK_LPS_MCP1: BioMAP Diversity Plus: LPS Assay for Monocyte Chemoattractant Protein-1 (MCP1) Biomarker Activity (AID 2283081); details: primary human HUVEC with PBMC; actives raise or lower the signal;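 as to AC50: secreted MCP-1 protein quantified by ELISA in culture supernatant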
Summary of the method: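 Secreted MCP-1 read by ELISA at 24 h post-dosing in an LPS-activated co-culture of endothelial cells with peripheral blood mononuclear cells. Fits run in both directions, DMSO as baseline; parallel SRB staining tracks overt cytotoxicity.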

Measured: AC50

Chain of E-selectin (Homo sapiens) (P16581 whole entry, looked up): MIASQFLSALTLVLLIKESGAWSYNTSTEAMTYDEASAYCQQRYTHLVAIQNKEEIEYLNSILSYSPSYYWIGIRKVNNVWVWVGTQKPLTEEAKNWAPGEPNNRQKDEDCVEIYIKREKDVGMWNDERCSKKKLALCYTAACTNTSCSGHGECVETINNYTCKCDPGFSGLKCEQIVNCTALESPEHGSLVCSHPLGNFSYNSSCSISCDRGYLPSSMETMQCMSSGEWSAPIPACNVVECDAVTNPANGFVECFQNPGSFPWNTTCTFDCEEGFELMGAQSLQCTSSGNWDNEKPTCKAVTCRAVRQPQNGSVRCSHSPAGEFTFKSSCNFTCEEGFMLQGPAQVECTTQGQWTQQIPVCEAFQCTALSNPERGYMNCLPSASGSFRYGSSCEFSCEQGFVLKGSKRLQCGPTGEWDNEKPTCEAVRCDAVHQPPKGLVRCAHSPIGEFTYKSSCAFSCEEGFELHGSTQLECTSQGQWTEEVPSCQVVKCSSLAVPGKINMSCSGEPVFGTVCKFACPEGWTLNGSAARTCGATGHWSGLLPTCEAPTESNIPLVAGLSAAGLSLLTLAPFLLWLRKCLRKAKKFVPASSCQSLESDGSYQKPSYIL

CCC(C)(NC(=O)c1cc(Cl)c(C)c(Cl)c1)C(=O)CCl (stereo not drawn)
active: [1] 20 µM | [2] 15.9 µM | [3] 7.45 µM | [4] 35.5 µM | CD40, CD40 (gene 958) 3.52 µM | [5] 10.1 µM | [6] 12.2 µM | [7] 20 µM | [8] 15.9 µM | [9] 12.2 µM

COC(=O)c1ccccc1S(=O)(=O)NC(=O)Nc1nc(C)nc(OC)n1
inactive: all assays above

COc1cc(OC)nc(NC(=O)NS(=O)(=O)c2cc(NC=O)ccc2C(=O)N(C)C)n1
inactive: all assays above

O=C(O)CCCOc1ccc(Cl)cc1Cl
inactive: all assays above

CNC(=O)Oc1ccccc1OC(C)C
active: [2] 0.147 µM
inactive: all other assays above

O=C(O)COc1ccc(Cl)cc1Cl
inactive: all assays above

O=S(=O)(O)C(F)(F)C(F)(F)C(F)(F)C(F)(F)C(F)(F)C(F)(F)C(F)(F)C(F)(F)F
inactive: [1] | [2] | [3] | [4] | CD40, CD40 (gene 958) | [5] | [6] | [7] | [8] | [9]
active: [1] 30.1 µM and 31.6 µM and 31.3 µM | [2] 16.8 µM | [4] 35.6 µM and 30.4 µM | [6] 9.09 µM and 1.92 µM and 7.33 µM

CCOCN(C(=O)CCl)c1c(C)cccc1CC
active: [3] 12.7 µM | CD40, CD40 (gene 958) 14.8 µM | [5] 28.5 µM | [7] 22.7 µM | [9] 31.2 µM
inactive: all other assays above

O=[N+]([O-])c1c(Cl)c(Cl)c(Cl)c(Cl)c1Cl
active: [3] 15.7 µM | [4] 31 µM | CD40, CD40 (gene 958) 17.9 µM | [5] 31.1 µM
inactive: all other assays above

O=C(O)C(F)(F)C(F)(F)C(F)(F)C(F)(F)C(F)(F)C(F)(F)C(F)(F)F
inactive: [1] | [2] | [3] | [4] | CD40, CD40 (gene 958) | [5] | [6] | [7] | [8] | [9]
active: CD40, CD40 (gene 958) 23.1 µM | [5] 16.1 µM | [6] 30 µM and 13.3 µM

CCC(C)(C)C(=O)OC1=C(c2ccc(Cl)cc2Cl)C(=O)OC12CCCCC2
active: [1] 31 µM | [2] 31.4 µM | [3] 20 µM | [4] 30.9 µM | CD40, CD40 (gene 958) 10.5 µM | [5] 25.3 µM | [6] 32.6 µM | [7] 28.6 µM | [8] 36.5 µM | [9] 31.2 µM

COP(=O)(OC)OC=C(Cl)Cl
active: CD40, CD40 (gene 958) 27.3 µM
inactive: all other assays above

N#Cc1c(Cl)c(Cl)c(Cl)c(C#N)c1Cl
active: [1] 1.32 µM | [2] 1.79 µM | [3] 1.23 µM | [4] 1.66 µM | CD40, CD40 (gene 958) 0.148 µM | [5] 0.758 µM | [6] 1.2 µM | [7] 3.65 µM | [8] 1.03 µM | [9] 1.16 µM

CCCN(CCOc1c(Cl)cc(Cl)cc1Cl)C(=O)n1ccnc1
active: CD40, CD40 (gene 958) 20 µM | [7] 31.4 µM
inactive: all other assays above

C[C@H]1[C@H](c2ccc(Cl)cc2)SC(=O)N1C(=O)NC1CCCCC1
active: [3] 9.22 µM | [7] 10.9 µM | [8] 26.4 µM | [9] 20.1 µM
inactive: all other assays above

O=[N+]([O-])/N=C1\NCCN1Cc1ccc(Cl)nc1
inactive: all assays above

ClC1C(Cl)C(Cl)C(Cl)C(Cl)C1Cl (stereo not drawn)
inactive: [1] | [2] | [3] | [4] | CD40, CD40 (gene 958) | [5] | [6] | [7] | [8] | [9]
active: [1] 20 µM

COP(=S)(OC)Oc1ccc(SC)c(C)c1
active: [7] 30.6 µM
inactive: all other assays above

N#CN
inactive: all assays above

COC(=O)c1ccccc1S(=O)(=O)NC(=O)N(C)c1nc(C)nc(OC)n1
inactive: all assays above

CNC(=O)/C=C(\C)OP(=O)(OC)OC
inactive: all assays above

CC(C)(C)C(O)/C(=C\c1ccc(Cl)cc1Cl)n1cncn1 (stereo not drawn)
inactive: [1]
active: [2] 34.3 µM | [3] 28.5 µM | [4] 32.2 µM | CD40, CD40 (gene 958) 18.4 µM | [5] 21.9 µM | [6] 32.4 µM | [7] 31 µM | [8] 33.2 µM | [9] 30.5 µM

CCN(CC)C(=O)SCc1ccc(Cl)cc1
inactive: all assays above

CCS(=O)(=O)c1cccnc1S(=O)(=O)NC(=O)Nc1nc(OC)cc(OC)n1
active: [2] 0.202 µM | [5] 7.35 µM | [6] 5.47 µM
inactive: all other assays above

O=C(Nc1ccccc1)Nc1cnns1
inactive: all assays above

OCCOc1ccccc1
inactive: all assays above
